Source: PubChem (National Center for Advancing Translational Sciences (NCATS))
Sampled rows, rich in hits. Any-hit rate of the full collection: about 21%.
Shiga inhibitor – A qHTS for Small Molecule Inhibitors of Shiga Toxin; Vero cells, Shiga toxin protein synthesis inhibition reporter; inhibition, % at 38.7 µM; 290,000 tested, 9.2% active; AID 2315, 2010; in the data active = inhibition mostly above about 28%, no sharp cut-off; inactive = mostly below about 43%
Pf growth 96h – Primary qHTS for delayed death inhibitors of the malarial parasite plastid, 96 hour incubation | P. falciparum luciferase reporter growth, 96 h | Potency, µM (doses to about 28.7 µM), usual class: inhibitors | 320,000 tested, 6.9% active | AID 504834, 2011
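Readout is luminescence from an integrated firefly luciferase in P. falciparum. Red cells, 2% hematocrit and 0.05% parasitemia final, were cultured with compound through two parasite generations (96 hours) at 37 C, 5% CO2.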
Pf growth 48h – Primary qHTS for delayed death inhibitors of the malarial parasite plastid, 48 hour incubation | P. falciparum luciferase growth in erythrocytes, 48 h | Potency, µM (highest dose often 28.7 µM), actives largely listed as inhibitors | 310,000 tested, 5.9% active
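First compound was added to culture medium, then infected red cells at 0.1% parasitemia and 2% hematocrit (final). After incubation at 37 C under 5% CO2, luciferase detection reagent was dispensed and light output recorded.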
CHX counter – Cycloheximide Counterscreen for Small Molecule Inhibitors of Shiga Toxin; cell reporter, cycloheximide protein synthesis inhibition counterscreen; max response, %; 300,000 tested, 12% active; in the data active = max response mostly above about 13%, no sharp cut-off; inactive = mostly below about 14%; note: read at 38.3 µM for the half of the compounds with a filed dose
NS1 function inh – qHTS Assay for Inhibitors of Influenza NS1 Protein Function; Potency, µM (titrated, usually from 46.1 µM); AID 2326, 2010; 270,000 tested, 0.4% active; calls by dose curve; note: actives are rising curves; nearly all actives have a fitted effect of over 50% in size
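Growth recovery, yeast-based: influenza A NS1 expressed in S. cerevisiae causes slow growth, and suppressors are detected by OD600. The parent strain without NS1 is used as positive control.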
Each line names hits and unclear results; the compound was inactive in the other large screens. Unless noted, calls come from the whole dose curve; as a rule, active = well fitted inhibition curve with a large enough effect; inconclusive = small, poorly fitted or top-dose-only effect, or another doubt; inactive = no such curve, though single readings can be large or run the other way.

Cc1ccc(C(=O)N2NC(c3ccccc3F)C3C(=O)N(c4cccc(C)c4)C(=O)C32)cc1 (configuration not stated)	Pf growth 96h 2.1µM
O=S(=O)(c1ccc(NC(=S)NCc2ccco2)cc1)N1CCCCC1	Pf growth 96h inconclusive
COc1ccc(CCNC(=O)CSc2nnc(NC(C)=O)s2)cc1OC	none
COc1cccc(/C(C)=N/N=C(\C)c2cccc(OC)c2)c1	Shiga inhibitor 39.0, CHX counter 34.4
CCc1ccc(C(=O)N/N=C/c2ccc(Cl)cc2Cl)nc1	CHX counter 17.7
CC1(C)CCc2cc(S(=O)(=O)N3CCN(S(=O)(=O)c4c(F)cccc4F)CC3)ccc2O1	none (no result: Pf growth 96h, Pf growth 48h, NS1 function inh)
Cc1ccc(Nc2nc(COC(=O)C3CC3)cs2)cc1	Shiga inhibitor 75, CHX counter 52
O=Cc1c(-c2ccccc2)nc2ccccn12	Pf growth 96h 13.1µM
C#CC[N+](C)(C)CCCCCCCCC	Pf growth 96h inconclusive, Pf growth 48h 3.7µM
Cn1c2ccccc2c2cc(/C=N/NC(=O)c3ccccc3F)ccc21	Shiga inhibitor 78.7, Pf growth 96h inconclusive, Pf growth 48h inconclusive, CHX counter 41.1
O=C(Nc1cccc2ncccc12)c1cc(Br)ccc1Cl	Pf growth 96h inconclusive
COc1ccc(C2(C)NC(=O)N(CC3CCCCC3)C2=O)cc1 (configuration not stated)	none
CCN(CC)CCC(c1ccc(OC)cc1)c1c(OC)cc(OC)c2c(C)cc(=O)oc12 (configuration not stated)	Shiga inhibitor 124.0, CHX counter 52.7 (no result: Pf growth 96h, Pf growth 48h, NS1 function inh)
CCOC(=O)CN1C(=O)C(Sc2n[nH]c(-c3cccc(C)c3)n2)CCc2ccccc21 (configuration not stated)	Pf growth 96h 9.3µM, Pf growth 48h 13µM
CSCC[C@@H](C(=O)O)N1Cc2ccccc2C1=O	Pf growth 96h inconclusive (no result: Pf growth 48h)
Clc1ccc(-c2nnc(-c3ccccc3)o2)cn1	CHX counter 11
COc1ccc(NC2CCCN(C(=O)CN3CCOC3=O)C2)cc1OC (configuration not stated)	none
O=C(c1cc([N+](=O)[O-])ccc1Cl)N1CCN(c2ccccc2)CC1	none
CC1=CN2C(=N)/C(=C\c3cn(CCCOc4ccccc4)c4ccccc34)C(=O)N=C2S1	Pf growth 96h inconclusive, CHX counter 12
CCOC(=O)c1c(C)[nH]c(C(=O)N(C)CC(=O)Nc2ccc(OC)cc2)c1C	Pf growth 96h inconclusive (no result: Shiga inhibitor, CHX counter, NS1 function inh)
Fc1ccc(-c2cn3cc(C(F)(F)F)cc(Cl)c3n2)cc1	Shiga inhibitor 103.0, CHX counter 28.4
C=CCc1cccc(/C=N/NC(=O)C(=O)Nc2ccc(C)cc2)c1O	Pf growth 96h inconclusive
COc1ccc2c(Cl)c(C(=O)N/N=C/c3cccnc3)sc2c1	Shiga inhibitor 47.1, Pf growth 48h inconclusive, CHX counter 19.9
COc1cccc(-c2nn(-c3ccccc3)cc2/C=C(/NC(=O)c2ccccc2)C(=O)O)c1	none
CCN1CCN(CC(=O)Nc2ccc(N(C)C)cc2)CC1	none
COc1ccc([N+](=O)[O-])cc1NC(=O)CSCc1ccc(Br)cc1	none
Cc1ccc(S(=O)(=O)N2CCOC2CNC(=O)C(=O)NCCN(C)C)cc1 (configuration not stated)	none
Cn1cc(/C=N/NC(=O)c2ccccc2O)c2ccccc21	Pf growth 48h inconclusive, CHX counter 25
CS(=O)(=O)Nc1ccc(C(=O)N2CCN(c3ccccc3)CC2)cc1	none
COc1ccc(CCn2c(C3CCCCC3)nc3c(c(=O)c4ccccc4n3C)c2=O)cc1	Pf growth 96h inconclusive, Pf growth 48h inconclusive
COC(=O)CSc1nc2cc(C)ccc2cc1C#N	Shiga inhibitor 108, CHX counter 46
COc1ccc(C(=O)N2CCN(C3CCCCC3)CC2)cc1OC	none
Cc1ccc(Cl)cc1Nc1nc(-c2cccnc2)cs1	Pf growth 48h inconclusive, CHX counter 17 (no result: Shiga inhibitor)
Cc1nn(-c2ccccc2)c2c1C(c1ccco1)C(C#N)=C(N)O2 (configuration not stated)	Shiga inhibitor 55, Pf growth 48h inconclusive, CHX counter 40
CCc1ccc(NC(=S)NC2CC3CCCC(C2)N3Cc2ccccc2)cc1 (configuration not stated)	Pf growth 96h inconclusive, Pf growth 48h 6.6µM
O=C(N/N=C/c1cn(-c2ccccc2)nc1-c1cc2ccccc2o1)c1c[nH]c2ccccc12	Shiga inhibitor 133, Pf growth 96h inconclusive, Pf growth 48h 3.3µM, CHX counter 45
COc1ccccc1NC(=O)COc1ccc2c(c1)OCO2	Shiga inhibitor 70, CHX counter 25
O=C(CSc1nc2ccccc2c(=O)n1CC1CCCO1)NCC1CCCO1 (configuration not stated)	Pf growth 96h 5.2µM
CC(=O)Nc1sc(N/N=C/c2ccccc2F)nc1-c1ccc(C)cc1	Shiga inhibitor 92, Pf growth 96h inconclusive, Pf growth 48h 8.3µM, CHX counter 42
COc1cccc(C(=O)N2N=C(c3cccc(OC)c3)CC2(O)C(F)(F)F)c1 (configuration not stated)	none
